From PubChem BioAssay AID588849 (Broad Institute, 2011)
Results with a measured potency or affinity are listed apart. Calls of active or inactive are those of the source. The rule behind the calls is not given here.

What follows are compounds tested against CAAX prenyl protease 2 (Homo sapiens) (UniProt Q9Y256) (assay: human Rce1 protease inhibitors, dose response, biochemical, yeast membranes, quenched-peptide fluorescence, cherry-pick (AID 588849)). Settings: yeast membrane fractions expressing human Rce1, quenched-peptide fluorescence, 4 h; series mostly up to 10 µM.
CAAX prenyl protease 2 (Homo sapiens), sequence (Q9Y256 whole entry, looked up): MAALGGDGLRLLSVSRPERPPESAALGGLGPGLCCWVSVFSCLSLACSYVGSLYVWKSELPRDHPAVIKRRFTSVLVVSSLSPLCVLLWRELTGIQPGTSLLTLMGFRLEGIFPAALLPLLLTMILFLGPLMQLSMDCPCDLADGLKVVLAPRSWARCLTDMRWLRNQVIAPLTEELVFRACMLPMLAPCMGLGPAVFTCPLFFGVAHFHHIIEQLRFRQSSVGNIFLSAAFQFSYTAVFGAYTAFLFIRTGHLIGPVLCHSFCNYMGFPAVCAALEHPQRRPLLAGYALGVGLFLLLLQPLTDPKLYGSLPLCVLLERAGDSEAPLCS
With `O=C(NC1CC1)c1ccc2c(c1)N(Cc1ccccc1)CCS2` the outcome was “inactive”. With `COc1ccccc1CC(=O)Nc1ccc2c(C)cc(=O)oc2c1` the outcome was “inactive”. `COc1ccccc1/C=C/C=N/NC(=O)CN1CCN(S(=O)(=O)c2ccc(C)cc2)CC1` was tested, and the outcome was “inactive”. For `CCN(Cc1ccccc1)S(=O)(=O)c1ccc(C(=O)N(CCCN(C)C)c2nc3cc(C)cc(C)c3s2)cc1`, the outcome was “inactive”. For `Cc1cc(C)c2nc(N(CCCN(C)C)C(=O)c3ccc4c(c3)CCCC4)sc2c1`, the outcome was “inactive”. In the case of `CCN(Cc1ccccc1)c1ccc(/C=N/N=C(N)N)cc1`, the outcome was “inactive”. `c1ccc(-n2nnnc2SCc2cn3cccnc3n2)cc1` was tested, and the outcome was “inactive”. For `CCC(COC)NC(=O)CCc1nnc(Cc2cccc(C(F)(F)F)c2)o1` (centres undefined), the outcome was “inactive”. `C=CCn1c(SCc2ccc(C#N)cc2)nnc1-c1ccc(C)cc1` was tested, and the outcome was “inactive”. `O=C(O)c1ccc2cccc(Cl)c2c1O` was tested, and the outcome was “inactive”. In the case of `COc1ccc([N+](=O)[O-])cc1CSc1ccccn1`, the outcome was “inactive”. For `COc1cc2ccccc2cc1C(=O)N(CCN(C)C)c1nc2ccc(C)cc2s1`, the outcome was “inactive”. `COc1ccc(-c2c(-c3ccsc3)oc3ccc(N4CCOCC4)cc23)cn1` was tested, and the outcome was “inactive”. `O=C(NCCc1c[nH]c2ccccc12)OCCSS(=O)(=O)O` was tested, and the outcome was “inactive”. For `CCN(CC)CCN(C(=O)c1ccc2ccccc2c1)c1nc2cc3c(cc2s1)OCO3`, the outcome was “inactive”. With `CC(=O)c1ccc(-c2ccc(C(=O)N3CCC(C(N)=O)CC3)o2)cc1` the outcome was “inactive”. `Cc1cc2cc(C#N)c(NCCNC(=S)NCCCN3CCOCC3)nc2cc1C` was tested, and the outcome was “inactive”. In the case of `COC(=O)c1sccc1NC(=O)CSc1nnnn1-c1ccccc1C`, the outcome was “inactive”. With `c1ccn2cc(-c3ccc4c(c3)OCCO4)nc2c1` the outcome was “inactive”. `Cc1cc2nn(-c3cccc4ccccc34)nc2cc1NC(=O)c1cccs1` was tested, and the outcome was “inactive”. For `O=c1c(-c2nnc(SCc3ccc(Cl)c(Cl)c3)o2)cccn1Cc1ccccc1`, the outcome was “inactive”. `Cc1ccc2nc(N(CCN(C)C)C(=O)c3ccc4ccccc4c3)sc2c1` was tested, and the outcome was “inactive”. With `CCCn1c(O)c(N=NC(=O)CNC(=O)Cc2ccc(OC)cc2)c2ccccc21` the outcome was “inactive”. For `COc1ccc(OC)c(Cc2nnc(CCC(=O)N3CCN(C4CCCC4)CC3)o2)c1`, the outcome was “inactive”. In the case of `C#CCNC(=O)C1=C[C@@H](C2CCCCC2)C[C@@H](OCc2ccc(CO)cc2)O1`, the outcome was “inactive”. In the case of `Cc1cc(C)n2cc(CSc3nncn3C)nc2n1`, the outcome was “inactive”. In the case of `C=C(C)C1(O)OC(=O)C=C1OC` (centres undefined), the outcome was “inactive”. For `CCN(CC)CCN(C(=O)c1cc2ccccc2cc1OC)c1nc2ccc(F)cc2s1`, the outcome was “inactive”. For `O=C(Nc1ccccc1N1CCOCC1)C1CCN(S(=O)(=O)c2ccc(F)cc2)CC1`, the outcome was “inactive”. For `CCC(C)Sc1cc(-c2nc3ccccn3c2NC2CCCCC2)ccc1OC` (centres undefined), the outcome was “inactive”. `CC(=O)Oc1ccc(C(=O)Nc2ccc(S(=O)(=O)NCC3CCCO3)cc2)cc1` (centres undefined) was tested, and the outcome was “inactive”. With `CCCCNC(=O)C(CC)Sc1nc2sc(C(=O)OC)c(C)c2c(=O)n1N` (centres undefined) the outcome was “inactive”. `Nc1nnc(-c2ccncc2)s1` was tested, and the outcome was “inactive”. In the case of `CC1=C(C(=O)OCc2ccccc2)C(c2ccc(-c3ccccc3)cc2)NC(=O)N1CCCC(=O)O` (centres undefined), the outcome was “inactive”. For `CCCCOc1ccc(-c2cc(C(F)(F)F)c(C#N)c(SCC(=O)O)n2)cc1`, the outcome was “inactive”. In the case of `c1ccc(-n2cnnc2SCc2cn3cccnc3n2)cc1`, the outcome was “inactive”. With `NC(=O)CCCn1c(C(=O)c2cc(Cl)c(N)c(Cl)c2)c2ccc(C(F)(F)F)cc2[n+]1[O-]` the outcome was “inactive”. In the case of `O=C(Nc1ncccn1)c1ccc([N+](=O)[O-])cc1`, the outcome was “inactive”. `Cc1cccc(NC(=O)C2(c3ccc([N+](=O)[O-])cc3)CCCC2)c1` was tested, and the outcome was “inactive”.
